Test results published in PubChem BioAssay AID1159580 (chemical genetic matrix, 2015).
About 2,000 (36%) of roughly 5,500 compounds were called active. Not shown: some 18% with an inconclusive outcome. Cut-off read from the data, not from the text of the source: active = normalized growth mostly below about 0.91 (no sharp cut-off); inconclusive = no clear call, values can overlap the other calls; inactive = mostly above about 0.92. The list shows a part of the results.

Assay: chemical genetic growth profiling, strain panel (AID 1159580);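 note: tested at 20 µM; growth read once vehicle control cultures reached saturation at 30 °C; 1 = growth at the plate median or of vehicle wells; lower values mean less growth of the strain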
Conditions: growth OD

Measured: normalized growth

CC(C)[C@@H]1CC[C@@H](C)CC1=O
inactive: S. cerevisiae deletion strains, locus YJR066W, strain TOR1, stronger effect = lower value 0.94 | S. cerevisiae deletion strains, locus YJR075W, strain HOC1, stronger effect = lower value 1.02 | S. cerevisiae deletion strains, locus YKL009W, strain mrt4, stronger effect = lower value 1.01 | S. cerevisiae deletion strains, locus YKL068W, stronger effect = lower value 1.02 | S. cerevisiae deletion strains, locus YKL085W, strain MDH1 (second series), stronger effect = lower value 0.999 | S. cerevisiae deletion strains, locus YKL085W, strain MDH1, stronger effect = lower value 0.999 | S. cerevisiae deletion strains, locus YKL160W, strain elf1, stronger effect = lower value 0.981 | S. cerevisiae deletion strains, locus YKR001C, strain vps1, stronger effect = lower value 0.991 | S. cerevisiae deletion strains, locus YKR026C, strain gcn3, stronger effect = lower value 0.984 | S. cerevisiae deletion strains, locus YKR091W, strain srl3, stronger effect = lower value 0.991 | S. cerevisiae deletion strains, locus YLL001W, strain dnm1, stronger effect = lower value 0.98 | S. cerevisiae deletion strains, locus YLL026W, stronger effect = lower value 0.985 | S. cerevisiae deletion strains, locus YLL041C, strain sdh2, stronger effect = lower value 0.991 | S. cerevisiae deletion strains, locus YLR027C, strain aat2, stronger effect = lower value 0.979 | S. cerevisiae deletion strains, locus YLR039C, strain RIC1, stronger effect = lower value 1.09 | S. cerevisiae deletion strains, locus YLR058C, strain SHM2, stronger effect = lower value 1.02 | S. cerevisiae deletion strains, locus YLR102C, strain apc9, stronger effect = lower value 0.997 | S. cerevisiae deletion strains, locus YLR113W, strain HOG1, stronger effect = lower value 0.967 | S. cerevisiae deletion strains, locus YLR221C, strain rsa3, stronger effect = lower value 1.01 | S. cerevisiae deletion strains, locus YLR258W, strain gsy2, stronger effect = lower value 0.996 | S. cerevisiae deletion strains, locus YLR262C, strain YPT6 (second series), stronger effect = lower value 0.979 | S. cerevisiae deletion strains, locus YLR262C, strain YPT6, stronger effect = lower value 1.14 | S. cerevisiae deletion strains, locus YLR268W, strain sec22, stronger effect = lower value 1.02 | S. cerevisiae deletion strains, locus YLR320W, strain mms22, stronger effect = lower value 1.01 | S. cerevisiae deletion strains, locus YLR330W, strain CHS5, stronger effect = lower value 1.01 | S. cerevisiae deletion strains, locus YLR342W, strain FKS1 (second series), stronger effect = lower value 1.03 | S. cerevisiae deletion strains, locus YLR342W, strain FKS1, stronger effect = lower value 0.995 | S. cerevisiae deletion strains, locus YLR357W, strain rsc2, stronger effect = lower value 0.998 | S. cerevisiae deletion strains, locus YLR370C, strain arc18, stronger effect = lower value 0.983 | S. cerevisiae deletion strains, locus YLR371W, strain rom2, stronger effect = lower value 1 | S. cerevisiae deletion strains, locus YLR384C, strain iki3, stronger effect = lower value 1.01 | S. cerevisiae deletion strains, locus YLR418C, strain cdc73, stronger effect = lower value 1.01 | S. cerevisiae deletion strains, locus YML016C, strain PPZ1, stronger effect = lower value 1.01 | S. cerevisiae deletion strains, locus YML032C, strain rad52, stronger effect = lower value 1.01 | S. cerevisiae deletion strains, locus YML120C, strain ndi1, stronger effect = lower value 0.982 | S. cerevisiae deletion strains, locus YML124C, strain tub3, stronger effect = lower value 0.999 | S. cerevisiae deletion strains, locus YMR058W, strain fet3, stronger effect = lower value 0.989 | S. cerevisiae deletion strains, locus YMR078C, strain ctf18, stronger effect = lower value 1 | S. cerevisiae deletion strains, locus YMR125W, strain sto1, stronger effect = lower value 0.965 | S. cerevisiae deletion strains, locus YMR129W, stronger effect = lower value 1 | S. cerevisiae deletion strains, locus YMR205C, strain PFK2, stronger effect = lower value 1 | S. cerevisiae deletion strains, locus YMR223W, strain ubp8, stronger effect = lower value 1 | S. cerevisiae deletion strains, locus YMR231W, strain pep5, stronger effect = lower value 1 | S. cerevisiae deletion strains, locus YMR263W, strain SAP30, stronger effect = lower value 1.02 | S. cerevisiae deletion strains, locus YMR307W, strain GAS1, stronger effect = lower value 1.02 | S. cerevisiae deletion strains, locus YNL067W, strain RPL9B, stronger effect = lower value 1.03 | S. cerevisiae deletion strains, locus YNL071W, strain lat1, stronger effect = lower value 0.991 | S. cerevisiae deletion strains, locus YNL128W, strain TEP1, stronger effect = lower value 1.02 | S. cerevisiae deletion strains, locus YNL153C, strain GIM3, stronger effect = lower value 1.03 | S. cerevisiae deletion strains, locus YNL183C, strain NPR1, stronger effect = lower value 0.935 | S. cerevisiae deletion strains, locus YNL209W, strain ssb2, stronger effect = lower value 1 | S. cerevisiae deletion strains, locus YNL233W, strain BNI4, stronger effect = lower value 1.04 | S. cerevisiae deletion strains, locus YNL248C, strain rpa49, stronger effect = lower value 0.997 | S. cerevisiae deletion strains, locus YNL250W, strain rad50, stronger effect = lower value 1 | S. cerevisiae deletion strains, locus YNL271C, strain bni1, stronger effect = lower value 1 | S. cerevisiae deletion strains, locus YNL298W, strain CLA4, stronger effect = lower value 0.999 | S. cerevisiae deletion strains, locus YNL307C, strain MCK1, stronger effect = lower value 1.01 | S. cerevisiae deletion strains, locus YNL322C, strain KRE1 (second series), stronger effect = lower value 0.995 | S. cerevisiae deletion strains, locus YNL322C, strain KRE1, stronger effect = lower value 1.01 | S. cerevisiae deletion strains, locus YNR049C, strain mso1, stronger effect = lower value 1 | S. cerevisiae deletion strains, locus YNR052C, strain pop2, stronger effect = lower value 0.991 | S. cerevisiae deletion strains, locus YOL006C, strain TOP1, stronger effect = lower value 1.06 | S. cerevisiae deletion strains, locus YOL012C, strain htz1 0.896 | S. cerevisiae deletion strains, locus YOL147C, strain pex11, stronger effect = lower value 1.01 | S. cerevisiae deletion strains, locus YOR001W, strain rrp6, stronger effect = lower value 1.01 | S. cerevisiae deletion strains, locus YOR061W, strain CKA2, stronger effect = lower value 1.01 | S. cerevisiae deletion strains, locus YOR069W, strain VPS5, stronger effect = lower value 0.999 | S. cerevisiae deletion strains, locus YOR070C, strain gyp1, stronger effect = lower value 0.996 | S. cerevisiae deletion strains, locus YOR080W, strain dia2, stronger effect = lower value 0.99 | S. cerevisiae deletion strains, locus YOR083W, strain WHI5, stronger effect = lower value 0.965 | S. cerevisiae deletion strains, locus YOR106W, strain vam3, stronger effect = lower value 0.98 | S. cerevisiae deletion strains, locus YOR136W, strain idh2, stronger effect = lower value 0.987 | S. cerevisiae deletion strains, locus YOR144C, strain elg1, stronger effect = lower value 1 | S. cerevisiae deletion strains, locus YOR184W, strain ser1, stronger effect = lower value 1.02 | S. cerevisiae deletion strains, locus YOR231W, strain MKK1, stronger effect = lower value 0.955 | S. cerevisiae deletion strains, locus YOR265W, strain rbl2, stronger effect = lower value 0.989 | S. cerevisiae deletion strains, locus YOR270C, strain vph1, stronger effect = lower value 1.01 | S. cerevisiae deletion strains, locus YOR290C, strain snf2, stronger effect = lower value 0.954 | S. cerevisiae deletion strains, locus YOR316C, strain cot1, stronger effect = lower value 1.01 | S. cerevisiae deletion strains, locus YPL051W, strain arl3, stronger effect = lower value 0.998 | S. cerevisiae deletion strains, locus YPL055C, strain LGE1, stronger effect = lower value 1.02 | S. cerevisiae deletion strains, locus YPL078C, strain atp4, stronger effect = lower value 0.969 | S. cerevisiae deletion strains, locus YPL106C, strain sse1, stronger effect = lower value 0.967 | S. cerevisiae deletion strains, locus YPL240C, strain hsp82, stronger effect = lower value 0.996 | S. cerevisiae deletion strains, locus YPL241C, strain CIN2, stronger effect = lower value 1.01 | S. cerevisiae deletion strains, locus YPL256C, strain CLN2, stronger effect = lower value 0.96 | S. cerevisiae deletion strains, locus YPR119W, strain clb2, stronger effect = lower value 1 | S. cerevisiae deletion strains, locus YPR141C, strain kar3, stronger effect = lower value 0.991 | S. cerevisiae deletion strains, locus YPR163C, strain tif3, stronger effect = lower value 1.01 | S. cerevisiae deletion strains, locus YPR167C, strain met16, stronger effect = lower value 0.992 | S. cerevisiae deletion strains, strain wtn01, stronger effect = lower value 0.992 | S. cerevisiae strains, strain wild type, stronger effect = lower value 1.01
